# Hit rate of the full screen: of about 360,000 compounds, about 4,600 (1.3%) were called active. The full list was thinned out, with actives kept by preference. A number with no mark means an inactive call.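 The calls were made as follows: active = percent inhibition above its own plate's cutoff, namely the mean of that plate's compound wells plus 3 SD; inactive = the rest.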
# Molecular target: Muscarinic acetylcholine receptor M1 (Homo sapiens) (UniProt P11229)
# Experiment: CHRM1 blockers of acetylcholine calcium response – CHO-K1 cells, Fluo-8 calcium fluorescence, 1536-well, primary screen (AID 588852);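 also: peak over basal fluorescence ratio during 140 s after agonist addition; 0% = ACh EC80 plus DMSO and 100% = DMSO alone without agonist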
# Details: CHO-K1 hM1, Fluo-8 calcium fluorescence, ACh EC80 antagonist; at 3 µM; hits give high values
# Muscarinic acetylcholine receptor M1 (Homo sapiens), sequence (P11229 whole entry, looked up): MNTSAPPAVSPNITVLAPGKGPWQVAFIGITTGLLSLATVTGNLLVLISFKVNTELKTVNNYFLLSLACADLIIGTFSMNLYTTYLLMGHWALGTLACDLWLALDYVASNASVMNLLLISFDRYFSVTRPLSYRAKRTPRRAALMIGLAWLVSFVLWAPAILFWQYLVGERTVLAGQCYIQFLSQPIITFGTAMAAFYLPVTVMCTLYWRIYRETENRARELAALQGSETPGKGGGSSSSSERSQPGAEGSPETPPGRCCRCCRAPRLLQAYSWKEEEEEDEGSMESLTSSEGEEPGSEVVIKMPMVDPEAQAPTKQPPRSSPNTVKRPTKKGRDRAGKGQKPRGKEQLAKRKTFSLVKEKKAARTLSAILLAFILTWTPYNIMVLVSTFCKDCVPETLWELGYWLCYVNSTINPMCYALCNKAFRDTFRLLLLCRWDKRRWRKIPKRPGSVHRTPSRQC
row,SMILES,inhibition
1,c1ccc(Cc2c(-c3ccco3)nc3c4ccccc4ccn23)cc1,-25.9%
2,CC(=O)Nc1cccc(-c2ccnc3c2CC(C)(C(=O)NCc2ccco2)O3)c1 (configuration not stated),-8.07%
3,CCC(=O)Nc1ccc2c(c1)nc(CCN1CCN(c3ccccn3)CC1)n2C,41.9% (active)
4,CN(Cc1ccccc1F)c1cc2c(c3c1ccn3C)C1CCC2O1 (configuration not stated),-40.5%
5,CN1OC[C@@H]2CN(C(=O)c3cccc4ccccc34)[C@H](c3ccc(N4CCCCC4)cc3)C[C@@H]21,19.7%
6,CCOc1ccc2[nH]c(=S)sc2c1,-3.12%
7,Cc1ccc(S(=O)(=O)NCC(=O)N(CC(=O)NCC2CCCO2)c2cccc(F)c2)cc1 (configuration not stated),-7.09%
8,C[C@@H]1CN([C@@H](C)CO)C(=O)c2cc(Br)cnc2O[C@H]1CN(C)Cc1ccc(-c2ccccc2)cc1,-3.44%
9,Cc1ccc(C)c(NC(=O)CN(C)C(=O)COc2ccc3ccccc3c2)c1,-15%
10,COc1ccc(CN2CCCC(C(=O)N3CCCCC3)C2)cc1 (configuration not stated),5.19%
11,C[C@H](NC(=O)CC[C@H]1O[C@@H](n2ccc(=O)[nH]c2=O)[C@H](O)[C@@H]1O)c1cccc2ccccc12,-22.7%
12,C[N+]1(CC(O)COc2ccccc2)CCN(C(=O)c2ccc([N+](=O)[O-])cc2)CC1 (configuration not stated),-2.65%
13,COc1ccc(Cc2nc3ccc(C(=O)N4CCC(N(C)C)C4)cc3o2)cc1 (configuration not stated),3.18%
14,Cc1ccc(-c2cnc(C(O)c3cc(Cl)cc(Cl)c3)[nH]2)cc1 (configuration not stated),10.3%
15,CCN(Cc1ccccc1)C(=O)CN1C(=S)NC(C)(C)CC1C (configuration not stated),-5.27%
16,O=C(c1cccs1)N1CCC(c2nc3ccccc3s2)CC1,-0.25%
17,O=C(NC(c1ccc(-c2ccccc2)cc1)c1cnccn1)C1CCN(CCOc2ccc(Cl)cc2Cl)CC1 (configuration not stated),-16.7%
18,CC(C)C[C@H]1CN([C@@H](Cc2ccccc2)CN2CCC[C@@H]2CN2C(=O)C(=O)NC[C@@H]2Cc2ccc(O)cc2)C(=O)C(=O)N1CCc1ccccc1,6.28%
19,C=CCC1(CC=C)CCCN1C(=O)c1cc(COc2ccc(-n3cncn3)cc2)on1,38.7% (active)
20,CN(CC1CCCN(CCc2cccc(C(F)(F)F)c2)C1)C(=O)c1ccc2nc[nH]c2c1 (configuration not stated),84.4% (active)
21,COc1ccc(-c2cc(NC=O)c3ncc(-c4ccccc4)n3c2)cc1OC,4.7%
22,Cc1ccc(S(=O)(=O)N2CC[C@H]3[C@@H](C2)C(=O)C[C@@H](c2ccccc2)N3S(=O)(=O)c2ccc(C)cc2)cc1,-2.99%
23,CC(=O)C1=CCC(c2ccccc2)N(S(=O)(=O)c2ccc(C)cc2)C1 (configuration not stated),-10.8%
24,CCOC(=O)c1cc(-c2nnc(-c3cc(OC)c(OC)c(OC)c3)o2)c(C)nc1C,-32.2%

row,SMILES,inhibition
1,O=C(C=CC(=O)Nc1ccc(F)cc1F)Nc1ccc(F)cc1F,-4.83%
2,COC(=O)c1ccc2nc(-c3ccc(OC)c(OC)c3)c(Cc3ccccc3)n2c1,-24%
3,c1ccc2c(c1)CSc1sccc1C2=C1CCNCC1,99.6% (active)
4,COc1ccc(CCNC(=O)COC(=O)Cc2cc(OC)c(OC)c(OC)c2)cc1,-5.89%
5,O=C(CSc1nc2nccnc2c(=O)n1Cc1cccs1)Nc1ccccc1F,9.12%
6,CC(C)C(=O)Nc1nnc(SCC(=O)N2C(C)CCCC2C)s1 (configuration not stated),-9.39%
7,CCc1ccc(N2CC(C(=O)NC3=NCCS3)CC2=O)cc1 (configuration not stated),-11.6%
8,CN(Cc1cccnc1)C(=O)c1cc(COc2ccc3ncccc3c2)on1,50% (active)
9,Cc1nn(C)c(Cl)c1CN1CCC(Oc2ccc(C(=O)N3CCCC3)cc2)CC1,8.44%
10,Cc1cc(OCCCN2CCN(Cc3ccccc3)CC2)ccc1[N+](=O)[O-],54.7% (active)
11,COc1ccc(NC(=O)/C(N=Nc2cccc(S(=O)(=O)Nc3ccc(SC(F)F)cc3)c2)=C(\C)O)cc1,-7.35%
12,CCOC(=O)N1CCN(S(=O)(=O)c2ccc(C(=O)Nc3ccc(F)cc3F)cc2)CC1,5.69%
13,Cc1cc(OCCN2CCCC2)ccc1C(C)C,-3.45%
14,CC(C)(C)n1nnnc1C(c1cccs1)N(Cc1cccnc1)CC1CCCO1 (configuration not stated),79.4% (active)
15,CN1OC[C@@H]2CN(C(=O)C(C)(C)C)[C@H](c3ccc(-n4ccnc4)cc3)C[C@@H]21,13.8%
16,CC(C)(C)CC(=O)Nc1nc(C(N)Cc2ccc(C(F)(F)F)cc2)cs1 (configuration not stated),-6.85%
17,CN(CCO)C(=O)c1nc[nH]c1C(=O)N(C)Cc1ccccc1,-4.9%
18,CC(C)(c1ccccc1)c1ccc(OCCN2CCCC2)cc1,8.05%
19,CCOc1ccccc1CN1CCN(C2CCC2)CC1CCO (configuration not stated),-17.7%
20,Cc1ccc(C(=O)NCC(=O)OCc2nnc(-c3ccccc3)o2)cc1,-11.3%
21,Cc1ccc(N(Cc2cc(=O)[nH]c3ccccc23)C(=O)CCl)cc1,41.3% (active)
22,CC(C)C1C(=O)N(Cc2cn(CCC3OCCO3)nn2)CCS(=O)(=O)N1Cc1ccc(-c2ccccc2C(F)(F)F)cc1 (configuration not stated),-16.4%
23,COc1ccc(CN(C)C(=O)c2cc(-c3ccc(C)cc3C)nc3ccccc23)c(OC)c1OC,26.6% (active)
